Assay results taken from PubChem BioAssay (EPA / NIEHS).
Records with an inconclusive call do not appear. Active and inactive are the calls of the source. How the source made its calls, unless noted: active means hit-call score of the fitted dose curve at least 0.9, where 1 is the maximum; inconclusive means response in the unintended direction; inactive means score below 0.9.

What was measured:
THRB (gene 7068) [1] = target: THRB (gene 7068) (UniProt P10828); test: TOX21_TRB_BLA_Agonist_Followup_ratio: Tox21 Thyroid Hormone Receptor beta Agonism Beta-lactamase (BLA) Follow-Up Assay, Ratio (AID 2283954)
Chain of THRB (gene 7068) (P10828 whole entry, looked up, the tested form may be a part): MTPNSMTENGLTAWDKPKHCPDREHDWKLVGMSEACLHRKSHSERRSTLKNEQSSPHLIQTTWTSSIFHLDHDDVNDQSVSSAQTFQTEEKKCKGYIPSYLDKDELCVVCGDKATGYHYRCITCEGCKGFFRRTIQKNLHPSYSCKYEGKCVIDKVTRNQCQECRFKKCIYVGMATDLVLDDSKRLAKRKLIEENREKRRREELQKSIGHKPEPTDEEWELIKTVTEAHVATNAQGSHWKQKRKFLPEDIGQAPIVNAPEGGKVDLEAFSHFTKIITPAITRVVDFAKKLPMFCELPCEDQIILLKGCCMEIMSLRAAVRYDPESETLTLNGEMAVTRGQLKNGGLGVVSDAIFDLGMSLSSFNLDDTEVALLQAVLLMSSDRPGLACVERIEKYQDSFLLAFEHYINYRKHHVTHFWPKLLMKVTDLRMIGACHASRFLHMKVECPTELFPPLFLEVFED
Procedure, shortened: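 Human TRβ LBD–GAL4 DBD fusion in GeneBLAzer UAS-bla HEK293T cells; 11 concentrations in triplicate, 18 h at 37°C/5% CO2, T3 as agonist control. CCF4-AM substrate 2 h at room temperature; 460:530 nm ratio fitted for gain of signal versus DMSO.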

THRB (gene 7068) [2] = target: THRB (gene 7068) (UniProt P10828); test: TOX21_TRB_COA_Agonist_Followup_ratio: Tox21 Thyroid Hormone Receptor beta Agonism through Coactivator Recruitment Follow-Up Assay, Ratio (AID 2283963; active means hit-call score of the fitted dose curve at least 0.9, where 1 is the maximum; inactive means score below 0.9)
Procedure, shortened: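 Cell-free TR-FRET coactivator recruitment: GST-tagged TRβ LBD (5.0 nM) with 0.10% BSA incubated with compound, then fluorescein-SRC-2 peptide (200 nM) and Tb-anti-GST antibody (2 nM) added. 520:495 nm ratio normalized to DMSO (0%) and T3 (100%).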

[3] = target: Retinoic acid receptor RXR-alpha (Homo sapiens) (UniProt P19793); test: TOX21_TR_RXR_BLA_Agonist_Followup_ratio: Tox21 Thyroid Hormone Receptor beta Retinoid X Receptor alpha (RXRa) Agonism Beta-lactamase (BLA) Follow-Up Assay, Ratio (AID 2283968)
Procedure, shortened: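 RXRa-UAS-bla HEK293T cells (GAL4 beta-lactamase reporter) were treated with compounds at 11 concentrations in triplicate for 16 h at 37C/5% CO2, then loaded with CCF4-AM substrate for 2 h at room temperature; activity is the 460:530 nm ratio versus DMSO baseline.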

[4] = TOX21_TR_RXR_BLA_Agonist_Followup_viability: Viability Assessment in the Tox21 Thyroid Hormone Receptor beta Retinoid X Receptor alpha (RXRa) Agonism Beta-lactamase (BLA) Follow-Up Assay (AID 2283970)
Procedure, shortened: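 RXRa-UAS-bla HEK293T cells seeded at 2,500/well in phenol red-free DMEM with 2% charcoal-stripped FBS, exposed to compound 16h at 37C/5% CO2 in qHTS. Viability read by CellTiter-Glo ATP luminescence; bidirectional fitting against DMSO baseline, signal loss indicating cytotoxicity.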

[5] = target: rat Neonicotinoid receptor (NNR), Chrna7 (gene 25302) (UniProt Q05941); test: NVS_LGIC_rNNR_BungSens: NovaScreen (NVS) Ligand-Gated Ion Channel Assay for rat Neonicotinoid receptor (NNR) (AID 2283315)
Procedure, shortened: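 Radioligand displacement binding on rat cortical membranes, 2.5 h incubation, filtration and scintillation counting. Loss of specific binding fitted relative to DMSO.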

[6] = CCTE_Mundy_HCI_iCellGluta_NOG_NeuronCount: CCTE's Neurite Outgrowth Assay in iCellGluta cells for Neuron Count, Mundy Lab (AID 2284340);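 further: cells fixed about 48 h after compound addition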
Procedure, shortened: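 Neuron count read by automated high-content imaging of Hoechst 33342 and betaIII-tubulin/Alexa Fluor-488 labelling in human iPSC glutamatergic neurons. Activity fitted relative to DMSO.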

[7] = target: rat CYP2C11, Cyp2c11 (gene 29277) (UniProt P08683); test: NVS_ADME_rCYP2C11: NovaScreen (NVS) CYP450-related Enzyme Activity (ADME) Assay for rat CYP2C11 (AID 2283118)
Procedure, shortened: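 Cell-free recombinant rat enzyme with fluorescent substrate; readout 0.33 h after dosing, loss of signal versus acetonitrile control. Initial duplicate single-point at 10 uM; actives rerun in concentration series.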

[8] = target: rat CYP2C13, Cyp2c13 (gene 171521) (UniProt P20814); test: NVS_ADME_rCYP2C13: NovaScreen (NVS) CYP450-related Enzyme Activity (ADME) Assay for rat CYP2C13 (AID 2283121)
Chain of rat CYP2C13, Cyp2c13 (gene 171521) (P20814 whole entry, looked up): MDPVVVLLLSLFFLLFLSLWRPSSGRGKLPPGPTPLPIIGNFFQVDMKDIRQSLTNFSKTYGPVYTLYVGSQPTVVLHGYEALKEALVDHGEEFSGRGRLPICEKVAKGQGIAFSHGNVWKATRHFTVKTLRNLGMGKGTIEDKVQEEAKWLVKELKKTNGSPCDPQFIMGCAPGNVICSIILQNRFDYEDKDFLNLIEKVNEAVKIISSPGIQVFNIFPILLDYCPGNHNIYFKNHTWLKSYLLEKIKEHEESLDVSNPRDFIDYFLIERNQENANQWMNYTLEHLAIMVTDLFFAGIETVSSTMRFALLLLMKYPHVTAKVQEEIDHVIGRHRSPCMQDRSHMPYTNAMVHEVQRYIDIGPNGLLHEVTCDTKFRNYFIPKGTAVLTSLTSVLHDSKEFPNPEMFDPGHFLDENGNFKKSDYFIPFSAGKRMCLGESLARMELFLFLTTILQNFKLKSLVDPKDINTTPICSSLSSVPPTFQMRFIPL
Procedure, shortened: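 Recombinant rat CYP2C13 with fluorogenic substrate, 0.75 h cell-free incubation; primary screen in duplicate at 10 uM, actives followed in concentration series. Fluorescence loss relative to acetonitrile control indicates inhibition.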

[9] = target: human CYP1A2, CYP1A2 (gene 1544) (UniProt P05177); test: NVS_ADME_hCYP1A2: NovaScreen (NVS) CYP450-related Enzyme Activity (ADME) Assay for human CYP1A2 (AID 2283102)
Chain of human CYP1A2, CYP1A2 (gene 1544) (P05177 whole entry, looked up): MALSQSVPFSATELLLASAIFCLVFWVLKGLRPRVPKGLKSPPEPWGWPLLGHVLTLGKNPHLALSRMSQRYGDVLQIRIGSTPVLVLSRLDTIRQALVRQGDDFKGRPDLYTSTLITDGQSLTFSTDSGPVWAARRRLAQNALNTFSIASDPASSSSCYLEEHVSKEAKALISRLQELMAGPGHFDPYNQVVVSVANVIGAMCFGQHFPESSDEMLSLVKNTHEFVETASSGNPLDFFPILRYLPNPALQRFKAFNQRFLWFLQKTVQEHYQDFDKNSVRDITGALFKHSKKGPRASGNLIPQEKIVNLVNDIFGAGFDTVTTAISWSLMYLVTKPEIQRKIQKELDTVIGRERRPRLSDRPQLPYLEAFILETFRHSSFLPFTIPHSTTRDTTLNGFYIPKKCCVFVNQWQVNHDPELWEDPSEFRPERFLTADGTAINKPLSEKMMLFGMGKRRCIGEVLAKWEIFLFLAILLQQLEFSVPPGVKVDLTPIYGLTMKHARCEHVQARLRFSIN
Procedure, shortened: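 rec. hCYP1A2 (insect cells), cell-free; fluorogenic substrate; 0.5 h; FI read. Baseline = acetonitrile; signal loss = inhibition. 10 uM duplicate primary → conc. series for actives.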

[10] = target: human Aurora Kinase A - serine/threonine-protein Kinase 6 (AurA), AURKA (gene 6790) (UniProt O14965); test: NVS_ENZ_hAurA: NovaScreen (NVS) Enzymatic Assay for human Aurora Kinase A - serine/threonine-protein Kinase 6 (AurA) (AID 2283142)
Chain of human Aurora Kinase A - serine/threonine-protein Kinase 6 (AurA), AURKA (gene 6790) (O14965 whole entry, looked up): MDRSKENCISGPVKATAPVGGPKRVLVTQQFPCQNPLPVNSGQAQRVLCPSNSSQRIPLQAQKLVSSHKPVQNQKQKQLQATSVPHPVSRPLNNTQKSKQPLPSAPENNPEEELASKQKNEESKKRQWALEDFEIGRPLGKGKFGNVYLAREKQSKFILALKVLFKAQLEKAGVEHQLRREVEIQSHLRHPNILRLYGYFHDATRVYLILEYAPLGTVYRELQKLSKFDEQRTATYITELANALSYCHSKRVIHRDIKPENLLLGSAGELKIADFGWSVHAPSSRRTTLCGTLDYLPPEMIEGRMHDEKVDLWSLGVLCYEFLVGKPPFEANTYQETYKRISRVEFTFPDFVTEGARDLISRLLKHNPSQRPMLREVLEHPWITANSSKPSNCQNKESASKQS
Procedure, shortened: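 Cell-free enzymatic assay with human Aurora A, 1 hour after dosing. Fluorescent substrate turnover detected after electrophoretic mobility shift separation of substrate and product. Screened at 25 uM, actives retested in concentration-response up to 50 uM.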

[11] = target: human Ephrin type-A Receptor 2 (EphA2), EPHA2 (gene 1969) (UniProt P29317); test: NVS_ENZ_hEphA2: NovaScreen (NVS) Enzymatic Assay for human Ephrin type-A Receptor 2 (EphA2) (AID 2283155)
Chain of human Ephrin type-A Receptor 2 (EphA2), EPHA2 (gene 1969) (P29317 whole entry, looked up): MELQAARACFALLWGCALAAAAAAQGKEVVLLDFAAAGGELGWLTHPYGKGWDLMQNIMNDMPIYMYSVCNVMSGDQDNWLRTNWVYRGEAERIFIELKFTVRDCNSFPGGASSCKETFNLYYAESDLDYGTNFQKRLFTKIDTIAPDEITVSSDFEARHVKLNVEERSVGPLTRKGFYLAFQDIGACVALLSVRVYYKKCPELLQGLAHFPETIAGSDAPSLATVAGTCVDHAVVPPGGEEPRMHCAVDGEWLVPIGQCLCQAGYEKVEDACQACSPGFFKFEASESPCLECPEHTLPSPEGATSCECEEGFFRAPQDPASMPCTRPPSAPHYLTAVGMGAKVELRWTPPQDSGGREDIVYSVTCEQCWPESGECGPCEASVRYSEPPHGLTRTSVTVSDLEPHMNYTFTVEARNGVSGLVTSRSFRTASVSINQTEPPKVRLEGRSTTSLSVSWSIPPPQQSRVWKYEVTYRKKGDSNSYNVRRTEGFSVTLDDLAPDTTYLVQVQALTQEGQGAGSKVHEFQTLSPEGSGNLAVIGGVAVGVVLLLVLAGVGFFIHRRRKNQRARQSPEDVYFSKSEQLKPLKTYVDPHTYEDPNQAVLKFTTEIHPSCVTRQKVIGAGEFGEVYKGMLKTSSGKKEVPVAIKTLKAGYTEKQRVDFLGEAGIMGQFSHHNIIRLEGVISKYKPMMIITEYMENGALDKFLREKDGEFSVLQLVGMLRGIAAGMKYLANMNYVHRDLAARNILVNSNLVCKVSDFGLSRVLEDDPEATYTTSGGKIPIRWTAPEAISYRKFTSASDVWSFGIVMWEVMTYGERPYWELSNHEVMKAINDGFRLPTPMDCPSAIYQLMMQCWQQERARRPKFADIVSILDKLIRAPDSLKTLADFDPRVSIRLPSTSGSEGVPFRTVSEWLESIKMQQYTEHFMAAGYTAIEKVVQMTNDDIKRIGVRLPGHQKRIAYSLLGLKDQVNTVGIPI
Procedure, shortened: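 Cell-free recombinant EphA2 kinase with specific substrate, 1 h, fluorescence with electrophoretic mobility-shift separation of substrate and product. Primary screen at 25 uM in duplicate; hits retested in singleton concentration-response up to 50 uM, referenced to DMSO.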

[12] = target: human Fibroblast Growth Factor Receptor 1 (FGFR1), FGFR1 (gene 2260) (UniProt P11362); test: NVS_ENZ_hFGFR1: NovaScreen (NVS) Enzymatic Assay for human Fibroblast Growth Factor Receptor 1 (FGFR1) (AID 2283159)
Chain of human Fibroblast Growth Factor Receptor 1 (FGFR1), FGFR1 (gene 2260) (P11362 whole entry, looked up): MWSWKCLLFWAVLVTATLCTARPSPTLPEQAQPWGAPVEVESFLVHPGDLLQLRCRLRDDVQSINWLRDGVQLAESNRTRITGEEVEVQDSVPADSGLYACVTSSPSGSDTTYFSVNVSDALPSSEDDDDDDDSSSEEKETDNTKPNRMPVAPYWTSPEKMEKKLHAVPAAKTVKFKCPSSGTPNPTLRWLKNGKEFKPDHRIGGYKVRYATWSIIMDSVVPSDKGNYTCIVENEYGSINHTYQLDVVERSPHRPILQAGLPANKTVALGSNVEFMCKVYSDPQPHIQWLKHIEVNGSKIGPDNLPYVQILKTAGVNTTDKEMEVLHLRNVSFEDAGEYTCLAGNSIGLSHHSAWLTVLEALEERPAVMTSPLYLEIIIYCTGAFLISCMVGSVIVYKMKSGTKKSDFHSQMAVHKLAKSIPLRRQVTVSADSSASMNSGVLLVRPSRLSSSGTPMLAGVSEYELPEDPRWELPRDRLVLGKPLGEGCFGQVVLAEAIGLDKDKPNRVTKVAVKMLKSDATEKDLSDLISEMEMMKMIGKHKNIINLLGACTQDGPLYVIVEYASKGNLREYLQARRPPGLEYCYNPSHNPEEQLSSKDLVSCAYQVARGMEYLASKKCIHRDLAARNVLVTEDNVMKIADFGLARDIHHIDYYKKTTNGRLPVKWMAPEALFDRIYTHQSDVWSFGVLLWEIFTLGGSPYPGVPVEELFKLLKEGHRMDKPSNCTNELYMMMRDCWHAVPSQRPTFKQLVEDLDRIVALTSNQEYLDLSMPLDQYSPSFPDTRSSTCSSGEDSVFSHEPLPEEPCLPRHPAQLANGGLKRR
Procedure, shortened: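 Cell-free recombinant kinase with fluorescent substrate, product separated by electrophoretic mobility shift; read 1 hour after dosing, loss of signal relative to DMSO. Initial screen in duplicate at 25 uM, actives followed in concentration series.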

[13] = target: human c-Jun N-terminal Kinases (JNK2), MAPK9 (gene 5601) (UniProt P45984); test: NVS_ENZ_hJNK2: NovaScreen (NVS) Enzymatic Assay for human c-Jun N-terminal Kinases (JNK2) (AID 2283171)
Chain of human c-Jun N-terminal Kinases (JNK2), MAPK9 (gene 5601) (P45984 whole entry, looked up): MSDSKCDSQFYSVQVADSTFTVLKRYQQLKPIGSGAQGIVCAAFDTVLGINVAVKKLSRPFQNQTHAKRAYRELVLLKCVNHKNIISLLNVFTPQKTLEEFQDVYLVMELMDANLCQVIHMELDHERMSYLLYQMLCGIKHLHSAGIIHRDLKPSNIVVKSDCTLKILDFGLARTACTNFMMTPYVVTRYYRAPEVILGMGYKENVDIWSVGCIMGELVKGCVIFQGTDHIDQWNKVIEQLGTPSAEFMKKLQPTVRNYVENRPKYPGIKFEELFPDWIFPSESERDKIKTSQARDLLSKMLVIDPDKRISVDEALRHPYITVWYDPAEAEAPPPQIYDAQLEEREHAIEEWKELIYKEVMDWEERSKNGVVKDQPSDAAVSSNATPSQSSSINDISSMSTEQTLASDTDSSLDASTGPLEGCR
Procedure, shortened: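 Cell-free recombinant human JNK2 activity assay; fluorescent substrate and product separated by electrophoretic mobility shift, read 1 h after dosing. Primary duplicate screen at 25 uM; actives run in concentration-response up to 50 uM, relative to DMSO.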

[14] = target: Mitogen-activated protein kinase 3 (Homo sapiens) (UniProt P27361); test: NVS_ENZ_hMAPK3: NovaScreen (NVS) Enzymatic Assay for human Mitogen-Activated Protein Kinase 3 (MAPK 3) (AID 2283177)
Chain of Mitogen-activated protein kinase 3 (Homo sapiens) (P27361 whole entry, looked up): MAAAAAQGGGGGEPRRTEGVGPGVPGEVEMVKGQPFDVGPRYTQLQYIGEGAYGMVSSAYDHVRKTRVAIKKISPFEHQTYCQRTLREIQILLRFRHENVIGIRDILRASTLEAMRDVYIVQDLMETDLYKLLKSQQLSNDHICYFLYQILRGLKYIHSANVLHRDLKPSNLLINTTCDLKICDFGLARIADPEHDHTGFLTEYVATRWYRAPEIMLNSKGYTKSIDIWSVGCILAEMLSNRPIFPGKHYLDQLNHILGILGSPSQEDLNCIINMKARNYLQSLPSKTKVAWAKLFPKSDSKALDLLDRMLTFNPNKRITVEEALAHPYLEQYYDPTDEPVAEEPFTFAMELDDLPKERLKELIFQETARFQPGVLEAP
Procedure, shortened: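 Cell-free enzymatic assay with recombinant protein and specific substrate; fluorescence and electrophoretic mobility shift read-out 1 h after dosing. Primary screen duplicate at 25 uM; actives then run in concentration-response up to 50 uM, loss of signal versus DMSO.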

[15] = target: human Mitogen- and Stress-activated Protein Kinase-1 (Msk1), RPS6KA5 (gene 9252) (UniProt O75582); test: NVS_ENZ_hMsk1: NovaScreen (NVS) Enzymatic Assay for human Mitogen- and Stress-activated Protein Kinase-1 (Msk1) (AID 2283187)
Procedure, shortened: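 Recombinant kinase with fluorescent substrate; product separated by electrophoretic mobility shift, read 1 h after dosing. Screened in duplicate at 25 uM; hits (e.g. ≥30% inhibition) tested in concentration–response up to 50 uM. DMSO baseline.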

[16] = target: human Phosphodiesterase 4A1 (PDE4A1), PDE4A (gene 5141) (UniProt P27815); test: NVS_ENZ_hPDE4A1: NovaScreen (NVS) Enzymatic Assay for human Phosphodiesterase 4A1 (PDE4A1) (AID 2283191)
Procedure, shortened: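 Cell-free recombinant human PDE4A1 with fluorescent substrate; product separated by electrophoretic mobility shift, 1 h. Screened at 25 uM, then up to 50 uM in concentration-response; loss of signal fitted against DMSO.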

[17] = target: human Phosphodiesterase 5 (PDE5), PDE5A (gene 8654) (UniProt O76074); test: NVS_ENZ_hPDE5: NovaScreen (NVS) Enzymatic Assay for human Phosphodiesterase 5 (PDE5) (AID 2283194)
Procedure, shortened: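 Recombinant human PDE5 with specific substrate, read 1 h after dosing by fluorescence with electrophoretic mobility-shift separation of substrate and product. Initial single-concentration duplicate screen at 25 uM, actives followed in concentration series; loss of activity versus DMSO.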

[18] = target: Tyrosine-protein phosphatase non-receptor type 14 (Homo sapiens) (UniProt Q15678); test: NVS_ENZ_hPTPN14: NovaScreen (NVS) Enzymatic Assay for human Protein Tyrosine Phosphatase Non-receptor Type 14 (PTPN14) (AID 2283206)
Procedure, shortened: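 Cell-free recombinant human PTPN14 with fluorescent substrate, read 0.5 h after dosing by fluorescence and electrophoretic mobility shift separating substrate from product. Primary screen at 25 uM in duplicate; hits run to 50 uM maximum; loss of signal versus DMSO.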

[19] = target: human SRC Proto-Oncogene, Non-receptor Tyrosine Kinase (SRC), SRC (gene 6714) (UniProt P12931); test: NVS_ENZ_hSRC: NovaScreen (NVS) Enzymatic Assay for human SRC Proto-Oncogene, Non-receptor Tyrosine Kinase (SRC) (AID 2283223)
Chain of human SRC Proto-Oncogene, Non-receptor Tyrosine Kinase (SRC), SRC (gene 6714) (P12931 whole entry, looked up): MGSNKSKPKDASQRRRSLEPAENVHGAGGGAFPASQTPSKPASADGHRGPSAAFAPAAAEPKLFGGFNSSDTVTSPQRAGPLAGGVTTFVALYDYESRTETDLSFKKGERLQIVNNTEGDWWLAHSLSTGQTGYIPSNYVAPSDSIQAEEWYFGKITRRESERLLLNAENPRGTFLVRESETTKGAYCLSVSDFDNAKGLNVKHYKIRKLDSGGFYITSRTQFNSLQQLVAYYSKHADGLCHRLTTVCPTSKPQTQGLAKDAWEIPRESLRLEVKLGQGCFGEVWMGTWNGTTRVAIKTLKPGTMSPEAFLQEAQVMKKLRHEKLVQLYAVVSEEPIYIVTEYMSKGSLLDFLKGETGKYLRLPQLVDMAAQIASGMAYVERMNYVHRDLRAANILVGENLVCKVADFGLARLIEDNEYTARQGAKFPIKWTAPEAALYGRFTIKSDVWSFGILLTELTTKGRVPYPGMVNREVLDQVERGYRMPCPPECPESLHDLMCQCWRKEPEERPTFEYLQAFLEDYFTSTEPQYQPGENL
Procedure, shortened: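 Cell-free kinase activity assay with fluorescent substrate, product separated by electrophoretic mobility shift, read 1 h after dosing. Duplicate single point at 25 uM, then concentration-response up to 50 uM; loss of signal versus DMSO.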

[20] = tested on: bovine Histamine 1 Receptor (H1), gene 281231; test: NVS_GPCR_bH1: NovaScreen (NVS) G Protein-Coupled Receptor Assay for bovine Histamine 1 Receptor (H1) (AID 2283246)
Procedure, shortened: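 Radioligand displacement on bovine cerebellar membranes, 1 h after dosing, filter-based scintillation read-out; loss of signal vs DMSO. Duplicate single-concentration screen at 25 uM, then concentration-response up to 50 uM for hits.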

Measured: AC50

CC(C)CCCCCCCOC(=O)c1ccccc1C(=O)OCCCCCCCC(C)C
inactive: THRB (gene 7068) [1] | THRB (gene 7068) [2] | [3] | [4]

CCc1cc(C)cc(CC)c1-c1c(OC(=O)C(C)(C)C)n2n(c1=O)CCOCC2
active: [5] 6.11 µM

CNC(=N[N+](=O)[O-])NCC1CCOC1 (stereo not given)
inactive: [6]

O=CNC(N1CCN(C(NC=O)C(Cl)(Cl)Cl)CC1)C(Cl)(Cl)Cl (stereo not given)
active: [7] 5.16 µM
inactive: [8]

N#CCCCCC#N
inactive: [9] | [10] | [11] | [12] | [13] | [14] | [15] | [16] | [17] | [18] | [19] | [20]
